Assay results published in PubChem BioAssay (NCATS).
Records with an inconclusive call do not appear. The source made the active and inactive calls. Calls come from the whole dose curve; as a rule, active = well fitted curve in the direction sought with a large enough effect; inconclusive = small, poorly fitted or top-dose-only effect, or another doubt; inactive = no such curve, though single readings can be large; an effect the other way counts as inactive or inconclusive.

Key:
[1] = target: Aldehyde dehydrogenase, mitochondrial (Homo sapiens) (UniProt P05091); test: qHTS for Inhibitors of the Aldehyde Dehydrogenase Family (ALDH2) Primary screen (AID 2061308); note: nearly all actives have a fitted effect of over 55% in size; note: potency is the fitted concentration of half-maximal effect
[2] = target: Retinaldehyde dehydrogenase 3 (Homo sapiens) (UniProt P47895); test: qHTS for Inhibitors of the Aldehyde Dehydrogenase Family (ALDH1A3) Validation screen (AID 2061312); note: nearly all actives have a fitted effect of over 45% in size; note: potency is the fitted concentration of half-maximal effect
[3] = target: Retinaldehyde dehydrogenase 3 (Homo sapiens) (UniProt P47895); test: qHTS for Inhibitors of the Aldehyde Dehydrogenase Family (ALDH1A3) Primary screen (AID 2061315);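 note: plate controls were DMSO vehicle for no effect and reference inhibitor for full effect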
[4] = BET inhibitor-based combinations targeting novel dependencies in MECOM-rearranged (r) AML: SET-2 cell line (AID 2202231); settings: SET-2 AML cells viability, CellTiter-Glo luminescence, 48 h; viability: hits give low values, concentration not given here; note: nearly all actives have a fitted effect of over 35% in size; note: potency is the fitted concentration of half-maximal effect;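 for viability: plate controls were DMSO treated cells for no effect and wells without cells for full effect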
Procedure, shortened: (§1)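 AML cell lines seeded at 500 cells/well, treated with 11-point dose curves for 48 h. Viability by CellTiter-Glo luminescence, normalised to DMSO and empty wells; activity expressed as AUC and per-cell-line Z-transformed AUC.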

[5] = BET inhibitor-based combinations targeting novel dependencies in MECOM-rearranged (r) AML: OCI-AML3 cell line (AID 2202232); settings: Potency: OCI-AML3 viability; note: nearly all actives have a fitted effect of over 35% in size; note: potency is the fitted concentration of half-maximal effect
Procedure, shortened: as §1

[6] = BET inhibitor-based combinations targeting novel dependencies in MECOM-rearranged (r) AML: MV-4-11 cell line (AID 2202233); note: nearly all actives have a fitted effect of over 45% in size; note: potency is the fitted concentration of half-maximal effect
Procedure, shortened: (§2)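 Cells at 500/well were exposed for 48 hr to MIPE v5.0 drugs as 11-point dose curves. Viability was read by CellTiter-Glo luminescence and normalized to DMSO and empty-well controls. Activity was expressed as AUC and per-cell-line Z-AUC.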

[7] = BET inhibitor-based combinations targeting novel dependencies in MECOM-rearranged (r) AML: HNT-34 cell line (AID 2202234); note: nearly all actives have a fitted effect of over 35% in size; note: potency is the fitted concentration of half-maximal effect
Procedure, shortened: as §2

[8] = BET inhibitor-based combinations targeting novel dependencies in MECOM-rearranged (r) AML: UCSD-AML1 cell line (AID 2202235); note: nearly all actives have a fitted effect of over 40% in size; note: potency is the fitted concentration of half-maximal effect
Procedure, shortened: as §2

[9] = BET inhibitor-based combinations targeting novel dependencies in MECOM-rearranged (r) AML: AML-191 cell line (AID 2202236; note: nearly all actives have a fitted effect of over 35% in size; note: potency is the fitted concentration of half-maximal effect)
Procedure, shortened: as §1

[10] = BET inhibitor-based combinations targeting novel dependencies in MECOM-rearranged (r) AML: AML-194 cell line (AID 2202237; note: nearly all actives have a fitted effect of over 40% in size; note: potency is the fitted concentration of half-maximal effect)
Procedure, shortened: as §1

[11] = target: Retinal dehydrogenase 2 (Homo sapiens) (UniProt O94788); test: qHTS for Inhibitors of the Aldehyde Dehydrogenase Family (ALDH1A2) Confirmation screens (AID 2061314); note: nearly all actives have a fitted effect of over 65% in size; note: potency is the fitted concentration of half-maximal effect
[12] = target: Aldehyde dehydrogenase 1A1 (Homo sapiens) (UniProt P00352); test: qHTS for Inhibitors of the Aldehyde Dehydrogenase Family (ALDH1A1) Confirmatory screens (AID 2061316); note: potency is the fitted concentration of half-maximal effect; nearly all actives have a fitted effect of over 65% in size

C#CCNCc1cc2cc(OCc3ccccc3)ccc2[nH]1
inactive: Potency [1] | Potency [2] | Potency [3]

CC(=O)OC1C(=O)C2(C)C(O)CC3OCC3(OC(C)=O)C2C(OC(=O)c2ccccc2)C2(O)CC(OC(=O)C(O)C(NC(=O)c3ccccc3)c3ccccc3)C(C)=C1C2(C)C (stereo unspecified)
inactive: Potency [1] | Potency [2] | Potency [3]

CCc1ccccc1OC[C@@H](O)CN[C@H]1CCCc2ccccc21
inactive: Potency [1] | Potency [2] | Potency [3]

CCc1cnn2c(NCc3ccc[n+]([O-])c3)cc(N3CCCCC3CCO)nc12 (stereo unspecified)
inactive: Potency [1] | Potency [2] | Potency [3]

CCCc1[nH]nc2c1C(c1cc(Cl)cc(Cl)c1O)C(C#N)=C(N)O2 (stereo unspecified)
inactive: Potency [1] | Potency [2] | Potency [3]

O=C(NCc1nc2ccccc2c(=O)n1-c1ccc(F)cc1)Nc1ccc(Cl)c(C(F)(F)F)c1
inactive: Potency [1] | Potency [2] | Potency [3]

C[C@@H](NC(=O)C(=O)c1c[nH]c2ccc([N+](=O)[O-])cc12)c1ccccc1
inactive: Potency [1] | Potency [2] | Potency [3]

CC(C)n1cnc2c(Nc3cccc(Cl)c3)nc(NCCO)nc21
inactive: Potency [1] | Potency [2] | Potency [3]

Cc1cc(C)cc(-c2cnc3cc(Cl)c(-c4cccc(O)c4)cc3c2OCCCN)c1
inactive: Potency [1] | Potency [2] | Potency [3]

CCC(C)CNCC(=O)N1CCc2sccc2C1COc1cccc(C)c1 (stereo unspecified)
inactive: Potency [1] | Potency [2] | Potency [3]

CCOC(=O)Nc1nc2ccccc2[nH]1
inactive: Potency [1] | Potency [2] | Potency [3]

CN(C)C(CCOc1cccc2ccccc12)c1ccccc1 (stereo unspecified)
inactive: Potency [1] | Potency [2] | Potency [3]

CN(C)CCN(Cc1ccccc1)C(=O)c1cc(-c2ccc(F)cc2)n2nc(C(C)(C)C)cc2n1
inactive: Potency [1] | Potency [2] | Potency [3]

CC[C@H](C)[C@H]1O[C@]2(CC[C@@H]1C)C[C@@H]1C[C@@H](C/C=C(\C)[C@@H](O[C@H]3C[C@H](OC)[C@@H](O[C@H]4C[C@H](OC)[C@@H](O)[C@H](C)O4)[C@H](C)O3)[C@@H](C)/C=C/C=C3\CO[C@@H]4[C@H](O)C(C)=C[C@@H](C(=O)O1)[C@]34O)O2
inactive: Potency [1] | Potency [2] | Potency [3]

O=C(c1ccc(Cl)c([N+](=O)[O-])c1)N1CCN(c2ccccc2F)CC1
inactive: Potency [1] | Potency [2] | Potency [3]

COc1c(Nc2ncc(Cl)c(N[C@H]3[C@@H](C(N)=O)[C@@H]4C=C[C@H]3C4)n2)ccc2c1CC[C@@H](N1CCOCC1)CC2
inactive: Potency [1] | Potency [2] | Potency [3]

OC1CCC(Nc2ncc3nc(Nc4c(F)cc(F)cc4F)n([C@H]4CCOC4)c3n2)CC1 (stereo partly specified)
inactive: Potency [1] | Potency [2] | Potency [3]

Cn1c(=O)c2c(ncn2CC2OCCO2)n(C)c1=O
inactive: Potency [1] | Potency [2] | Potency [3] | viability [4] 103% | Potency [5] | Potency [6] | Potency [7] | Potency [8] | Potency [9] | Potency [10]

O=C(NC1Cc2ccccc2N(C[C@@H](O)CO)C1=O)c1cc2cc(Cl)sc2[nH]1 (stereo partly specified)
inactive: Potency [1] | Potency [2] | Potency [3]

Fc1ccc(-n2cc(CCCCN3CCC4(CC3)OCc3ccccc34)c3ccccc32)cc1
inactive: Potency [1] | Potency [2] | Potency [3]

COc1cc2c(cc1-c1c(C)noc1C)ncc1[nH]c(=O)n(C(C)c3ccccn3)c12 (stereo unspecified)
inactive: Potency [1] | Potency [2] | Potency [3]

CN(c1nccc(=O)[nH]1)C1CCN(c2nc3ccccc3n2Cc2ccc(F)cc2)CC1
inactive: Potency [1] | Potency [2] | Potency [3]

O=C(NC1(c2ccccc2)CC1)c1c(CN2CCC(N3CCCCC3)CC2)c(-c2cccc(C(F)(F)F)c2)nc2cc(Br)ccc12
inactive: Potency [1] | Potency [2] | Potency [3]

CC(C)(C)c1ccc(CN2CCN(C(c3ccccc3)c3ccc(Cl)cc3)CC2)cc1 (stereo unspecified)
active: Potency [2] 31.6 µM
inactive: Potency [1] | Potency [3]

O=C1Cc2c([nH]c3ccc(Br)cc23)-c2ncccc2N1
inactive: Potency [1] | Potency [2] | Potency [3]

CC(C)Oc1ccc(C(=O)NC(CNC(=O)CN(C)C)Cc2ccc(-c3cn4cccc(C(C)O)c4n3)cc2)cc1Cl (stereo unspecified)
inactive: Potency [1] | Potency [2] | Potency [3]

N#Cc1c(-c2ccc(Cl)cc2)no[n+]1[O-]
active: Potency [1] 7.94 µM | Potency [11] 10.1 µM
inactive: Potency [3]

CCCC1(CCC)CCC2(CCN(CCCN(CC)CC)C2)CC1
inactive: Potency [1] | Potency [2] | Potency [3]
active: Potency [4] 5.9 µM | Potency [6] 6.61 µM | Potency [7] 4.68 µM | Potency [8] 8.33 µM | Potency [10] 9.34 µM

COc1ccc(C2=Nn3c(nnc3-c3ccc(OC)cc3OC)SC2)cc1
inactive: Potency [1] | Potency [11] | Potency [3]

O=C1c2ccccc2NC(c2ccc(-c3ccc(C(F)(F)F)cc3)o2)N1O (stereo unspecified)
inactive: Potency [3]
active: Potency [1] 4.47 µM | Potency [11] 22.5 µM | Potency [12] 7.12 µM

Cc1[nH]c2ccccc2c1CCNCc1ccc(/C=C/C(=O)NO)cc1
active: Potency [4] 0.0833 µM | Potency [5] 0.0661 µM | Potency [6] 0.0525 µM | Potency [7] 0.0934 µM | Potency [8] 0.0934 µM | Potency [9] 0.0833 µM | Potency [10] 0.105 µM
inactive: Potency [1] | Potency [2]

O=C(Nc1cn[nH]c1-c1nc2ccc(CN3CCOCC3)cc2[nH]1)NC1CC1
active: Potency [5] 4.68 µM | Potency [6] 0.0263 µM | Potency [7] 0.332 µM | Potency [8] 0.118 µM | Potency [9] 2.09 µM | Potency [10] 2.09 µM
inactive: Potency [1] | Potency [2] | Potency [3]
